An excerpt weighted towards active compounds, which were near 10% of everything screened.
LMNA splice mod – qHTS Assay for Modulators of Lamin A Splicing; HeLa LMNA splicing GFP/RFP minigene ratio, 48 h; Potency, µM (titrated, usually from 46.1 µM), most hits filed as inhibitors; actives 0.01% (n = 200,000); active means well fitted inhibition curve with a large enough effect in the signal ratio, with a control signal flat, not every such curve was filed as active; inconclusive means small, poorly fitted or top-dose-only effect, or effect the other way, or a change in a side signal; the % refers to the signal ratio
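S3 HeLa cells stably expressing lamin A-EGFP splicing minigene plus DsRed2, 600 cells/well, 48 h compound exposure at 37C. Laser-scanning cytometry; analysed as GFP (500-530 nm)/RFP (575-640 nm) total intensity ratio; 0.5% DMSO vehicle.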
12-hLO inh – qHTS Assay for Inhibitors of 12-hLO (12-human lipoxygenase); Polyunsaturated fatty acid lipoxygenase ALOX12 (Homo sapiens), P18054; purified 12-hLO, xylenol orange hydroperoxide absorbance; Potency, µM (titrated, usually from 57.1 µM), hits mostly inhibitors; actives 0.12% (n = 150,000); active means well fitted inhibition curve with a large enough effect; inconclusive means small, poorly fitted or top-dose-only effect; further: nearly all actives have a fitted effect of over 55% in size
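Lipoxygenase turnover measured by absorbance at 573 and 405 nm after Fe-XO development. Human 12hLO 150 nM, arachidonate 40 uM, pH 7.0 Hepes buffer with detergent; 15 min compound preincubation, 30 min reaction.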
ALDH1A1 block – qHTS Assay for Inhibitors of Aldehyde Dehydrogenase 1 (ALDH1A1). Purified ALDH1A1, NADH fluorescence, propionaldehyde substrate. Aldehyde dehydrogenase 1A1 (Homo sapiens), P00352. Potency, µM (top dose mostly 75.3 µM), hits mostly inhibitors. actives 7.3% (n = 220,000)
HPGD block – qHTS Assay for Inhibitors of HPGD (15-Hydroxyprostaglandin Dehydrogenase) | 15-hydroxyprostaglandin dehydrogenase [NAD(+)] (Homo sapiens), P15428 | purified HPGD, NADH fluorescence kinetic, PGE2 substrate | Potency, µM, hits mostly inhibitors | actives 4.3% (n = 150,000) | AID 894, 2007
Target sequence (P15428 whole entry, looked up): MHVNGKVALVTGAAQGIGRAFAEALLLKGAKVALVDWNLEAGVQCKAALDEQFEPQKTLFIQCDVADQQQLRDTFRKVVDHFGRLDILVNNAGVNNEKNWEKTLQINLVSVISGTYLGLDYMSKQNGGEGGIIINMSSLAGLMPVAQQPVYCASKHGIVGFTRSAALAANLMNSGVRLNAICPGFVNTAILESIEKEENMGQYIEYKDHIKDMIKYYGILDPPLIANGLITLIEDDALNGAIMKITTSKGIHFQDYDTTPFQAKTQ
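20 nM HPGD preincubated 15 min at room temperature with compound in 50 mM Tris-HCl pH 8, 0.01% Tween 20. Started with 1 mM NAD+ and 30 uM prostaglandin E2; NADH fluorescence (360/450 nm) read 5 times over 30-s intervals, last minus first.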
PNC inhibitor – High Content Assay for Compounds that inhibit the Assembly of the Perinucleolar Compartment; PC3M PTB-GFP, PNC prevalence imaging, 16 h; active compounds read low; activity change (PNC), negative = inhibition, % at 10 µM; actives 3.1% (n = 140,000);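 active means readout at or below -70, meaning at least 70% loss of cells showing the perinucleolar compartment, a nuclear body marking cancer cells; inconclusive means readout between -30 and a set limit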
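Compounds are pinned in duplicate onto adhered PC3M cells stably expressing GFP-tagged PTB and incubated 16 h at 37 C. Cells are then fixed, nuclei stained with Hoechst, and PNC-positive cells counted.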
A number is an active result; . = inactive; ? = inconclusive; / = no result shown; [ ] = remark or other dose. Unless noted, the call rests on the fitted dose curve; in most records, active means well fitted inhibition curve with a large enough effect (not every such curve was filed as active); inconclusive means small, poorly fitted or top-dose-only effect, or another doubt; inactive means no such curve, though single readings can be large or run the other way.

SMILES	LMNA splice mod	12-hLO inh	ALDH1A1 block	HPGD block	PNC inhibitor
Cc1ccccc1Nc1nc(-c2sc(NC(=O)c3ccco3)nc2C)cs1	.	.	20µM	?	.
Cc1ccc(CNc2ncnc3onc(-c4ccc(F)cc4)c23)cc1	.	/	/	/	/
CCOC(=O)/C(=N/Nc1ccccc1)Sc1nnc(CCc2ccccc2)n1-c1ccccc1	.	.	.	.	-134
Cc1ccc(-c2nc(CNC(=O)Nc3ccccc3)c(C)o2)cc1	.	/	/	/	/
COc1ccc(CNC(=S)NC(C)CCc2ccccc2)cc1 (centres undefined)	.	/	6.31µM	/	/
CC/C(C)=N\N=C\c1c(O)n(CC)c2cc(C3=NNC(=O)CC3)ccc12	.	.	?	32µM	.
CC(=O)O[C@H]1C(=O)[C@@]2(C)C([C@H](OC(=O)c3ccccc3)[C@]3(O)C[C@H](OC(=O)[C@H](O)[C@@H](NC(=O)c4ccccc4)c4ccccc4)C(C)=C1C3(C)C)[C@]1(OC(C)=O)CO[C@@H]1C[C@@H]2O (some centres undefined)	?	/	.	.	/
COCc1nc2ccccc2n1Cc1ccc(C(C)(C)C)cc1	.	/	/	/	/
O=C1CCCC2=C1C(c1ccco1)Nc1ccc(C(=O)c3ccccc3)cc1N2 (centres undefined)	.	.	20µM	.	?
COc1cccc(=O)c2c(C)n(-c3cc(C)cc(C)c3)c(C)c12	.	.	.	28µM	.
Cc1csc(NC(=O)C(NC(=O)c2ccccc2F)C(C)C)n1 (centres undefined)	/	/	.	/	/
CCc1n[nH]c(=S)n1/N=C/c1ccc(N(CC)CC)cc1	/	/	10µM	/	/
NCC1CCC(C(=O)O)CC1 (centres undefined)	?	.	.	.	/
CC(=O)OCC(=O)[C@@]1(O)CCC2C3CC[C@H]4CC(O)CC[C@@]4(C)C3C(=O)C[C@]21C (some centres undefined)	.	.	.	.	/
Cc1cccc(N2C(=O)CC(N3CCN(C(=O)c4ccccc4)CC3)C2=O)c1 (centres undefined)	.	.	25µM	.	.
Cn1c(SCC(=O)c2ccc3c(c2)OCCO3)nnc1C(F)(F)F	/	/	22µM	/	/
Cc1nc(N2CCN(c3ccccc3)CC2)c2c3c(sc2n1)CCC3	?	.	.	.	.
CC(CC(=O)O)(CC(=O)O)c1ccccc1	/	.[11.4 µM]	.[13.5 µM]	.	/
COc1ccc(CNC(=O)Cn2cc([N+](=O)[O-])nc2C)cc1	.	.	.	.	-86
N#C/C(=C\c1ccc(N2CCCCC2)o1)C(N)=O	?	/	.	/	/
N#Cc1cccc(CS(=O)(=O)c2nc3ccccc3s2)c1	/	/	14µM	.	/
Cc1c(NC(=O)c2ccc3c(c2)C(=O)N(CC2CCCO2)C3=O)cccc1C(=O)O (centres undefined)	.	.	?	.	-81
O=C1C2C3C=CC(C3)C2C(=O)N1CCCCN1C(=O)C2C3C=CC(C3)C2C1=O (centres undefined)	.	.	?	.	.
CCCS(=O)(=O)N1CC(=O)N(c2ccc(Cl)cc2C)C(C)(C(=O)NC2CCCC2)C1 (centres undefined)	.	/	/	/	/
O=C(OCC(=O)N1CCc2ccccc21)c1c2c(nc3ccccc13)CCCC2	?	.	.	/	-110
SMILES	LMNA splice mod	12-hLO inh	ALDH1A1 block	HPGD block	PNC inhibitor
CC(=O)Nc1ccc(S(=O)(=O)NCC(=O)OCC(=O)N2CCCc3ccccc32)cc1	.	.	.	.	-99.5
Nc1c(Cl)cc(Cl)cc1Cl	/	.	.	.	/
CC(=O)c1cnc2nc(C)nn2c1C	.	.	.	.	.
CCOC(=O)C1=C(C)NC(=S)N(C(C)=O)C1c1ccccc1 (centres undefined)	.	.	25.1µM	.	?
CCNC(=O)NC(=O)C(C)Sc1nc2cc(C(=O)OC)ccc2c(=O)n1-c1ccccc1 (centres undefined)	?	.	22µM	.	.
CN(C)c1ccc(/C=C(/C(=O)c2ccc(Cl)cc2Cl)n2cncn2)cc1	?	.	1.1µM	.	.
CC1CC(C)(C)CC2(C1)NC(=S)N(c1ccccc1)N2 (centres undefined)	?	?	16µM	.	.
O=C(CCc1ccccc1)NNC(=S)NC(=O)c1ccc(Cl)cc1	?	.	11µM	.	?
Cc1ccsc1-c1n[nH]c(=S)n1CC(C)C	?	.	25µM	.	?
Cc1ccc(N2C(=O)/C(=C/c3ccco3)SC2=S)cc1	.	.	.	.	.
c1ccc(-c2cc(-c3ccccc3)n3ncnc3n2)cc1	.	/	?	/	/
Cc1ccccc1-n1nnnc1SCC(=O)c1c(N)n(C)c(=O)n(C)c1=O	.	/	0.35µM	/	/
O=C(CSc1ccccc1)NCc1ccco1	.	.	.	28µM	.
COc1ccc(OC)c(CCNC(=O)Cn2sc3nc(C)cc(C)c3c2=O)c1	.	?	2.5µM	1.4µM	.
CCc1ccccc1N1C(=O)N(Cc2ccccc2C)c2ccccc2S1(=O)=O	.	/	/	/	/
COC(=O)CSc1ccc2nnc(-c3ccc(OC)c(OC)c3)n2n1	?	.	.	?	.
c1cc(-c2nnc3n2CCCCC3)ccn1	.	.	.	.	.
c1ccc(-c2nnc(CSc3nc4ccccc4[nH]3)o2)cc1	.	.	.	28.2µM	?
CN(C)CCCOC1C(C(O)CO)OC2OC(C)(C)O[C@@H]21 (some centres undefined)	/	.	.	.	/
OCC#CCSc1nnc(-c2ccc(Br)cc2)o1	.	.	.	.	.
O/N=C/c1ccccc1Oc1ccccc1	.	.	?	16µM	.
COC(=O)CCC(=O)OC1(C)C(=O)C=C2C=C(C3CC3)OC=C2C1=O (centres undefined)	/	.	.	.	/
Cc1ccccc1-n1nnnc1SCc1cc(=O)n2ccsc2n1	.	/	0.63µM	/	/
Nc1nc(C2CC(=O)OC23CCCCC3)cs1 (centres undefined)	.	.	?	.	-118.9
Cc1cc(C)c2cc(CN(CCO)Cc3nnnn3Cc3ccc(F)cc3)c(=O)[nH]c2c1	.	.	13µM	.	.
Cc1cc(=O)oc2c(OS(C)(=O)=O)c(OS(C)(=O)=O)ccc12	/	.[11.4 µM]	.[13.5 µM]	.	/
Brc1ccc(-c2nc(-c3ccncc3)no2)o1	.	.	.	.	-89
Cc1cccc(-c2nc(C)c(CCNC(=O)C(=O)Nc3cccc(Cl)c3C)s2)c1	.	/	/	/	/
CN1C[C@H](c2ccccc2)C(O)([C@]2(c3ccccc3)CN(C)C[C@@H](c3ccccc3)C2=O)[C@H](c2ccccc2)C1 (some centres undefined)	/	.[11.4 µM]	.[13.5 µM]	.	/
